Assay [1] can be described thus: qHTS assay to identify small molecule agonists of H2AX (AID 1224845; active means well fitted activation curve with a large enough effect in the signal ratio in the repeat runs, not every such curve was filed as active; the % refers to the signal ratio; further: potency means the concentration at half of the fitted maximal effect). Summed up: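 Wild-type CHO-K1 cells, plated overnight, exposed 3hr at 37C to 15 concentrations (0.76% DMSO final). Lysed, then HTRF anti-pH2AX (S139) cryptate and anti-H2AX-d2 antibodies, 24 hr room temperature; 665/620 nm emission read.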
Background: In qHTS, concentration-response curves come from the screen itself.

The nature of assay [2]: qHTS assay to identify small molecule agonists of the hypoxia (HIF-1) signaling pathway (AID 1224846; active means well fitted activation curve with a large enough effect in the signal ratio in the repeat runs, not every such curve was filed as active; the % refers to the signal ratio). The gist of the method: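 In ME-180 cells bearing an HRE-bla construct, 17 h treatment with DMSO-dissolved compounds at 37C was followed by CCF4-AM loading to quantify reporter induction.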
A short description of assay [3]: qHTS RealTime-Glo MT Cell Viability Assay in HepG2 cells - 24 hour (AID 1224867). Further: nearly all actives have a fitted effect of over 50% in size. Further: potency means the concentration at half of the fitted maximal effect. The gist of the method:
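Compound treatment began 5 h after plating HepG2 cells (600/well) with NanoLuc luciferase and prosubstrate. Plates stayed at 37 C for 40 h; luminescence was captured at six time points, 0 h through 40 h.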

A short description of assay [4]: qHTS RealTime-Glo MT Cell Viability Assay in HEK293 cells - 32 hour (AID 1224868). Further: nearly all actives have a fitted effect of over 50% in size. Further: potency means the concentration at half of the fitted maximal effect. The gist of the method:
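Quantitative high-throughput screen of the Tox21 10K library in HEK293: cells and RealTime-Glo reagents plated together, compound added at 5 h, luminescence monitored through 40 h at 37 C.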

Assay [5] in a line: qHTS RealTime-Glo MT Cell Viability Assay in HepG2 cells - 40 hour (AID 1224870). Further: nearly all actives have a fitted effect of over 50% in size. Further: potency means the concentration at half of the fitted maximal effect. Summed up: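 HepG2 cells (600/well) mixed with RealTime-Glo MT reagent, settled 5 h at 37 C/5% CO2 before compound addition. Nonlytic NanoLuc luminescence from viable-cell prosubstrate reduction read repeatedly during 40 h treatment at 37 C.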
Assay [6] in a line: A CellTox Green Cytotoxicity Assay to monitor cytotoxicity in HEK293 cells - 40 hour (AID 1224871). Further: nearly all actives have a fitted effect of over 45% in size. Further: potency means the concentration at half of the fitted maximal effect. Summed up: (§1)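 Homogeneous no-lysis format: HEK293 cell suspension mixed with CellTox Green reagent, seeded, incubated 5 h at 37 C/5% CO2, then dosed by pintool with compound in DMSO.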
Assay [7] is described as follows: qHTS assay to identify small molecule agonists of H2AX - cell viability counter screen (AID 1224847; calls by dose curve; further: nearly all actives have a fitted effect of over 30% in size; further: potency means the concentration at half of the fitted maximal effect). Summed up: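 We seed wild-type CHO-K1 cells overnight, treat them for 3 hr at 37C with compounds in 15-concentration series, and quantify remaining viability by CellTiter-Glo luminescence.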
A short description of assay [8]: qHTS assay to identify small molecule antagonists of the estrogen related receptor (ERR) signaling pathway from Tox21 library (AID 1224848). Further: nearly all actives have a fitted effect of over 50% in size. Further: potency means the concentration at half of the fitted maximal effect. The gist of the method: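 Quantitative high-throughput format: ERR reporter cells (2,000/well) pre-incubated 6 h, treated 18 h at 37 C with compounds in DMSO alongside positive and negative controls, then read by ONE-Glo luminescence.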

A short description of assay [9]: qHTS assay to identify small molecule agonists of the estrogen related receptor (ERR) signaling pathway from Tox21 library (AID 1224849; calls by dose curve; further: nearly all actives have a fitted effect of over 15% in size). Conditions: ERR reporter cell line, ONE-Glo luciferase, 18 h. The gist of the method:
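Reporter cells (ERR, NTP source) treated with Tox21 10K compounds 18 h, 37 C. Readout: ONE-Glo luminescence, 30 min RT.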

Assay [10] can be described thus: A CellTox Green Cytotoxicity Assay to monitor cytotoxicity in HEK293 cells - 0 hour (AID 1224869). Further: nearly all actives have a fitted effect of over 50% in size. The gist of the method: as §1

SMILES strings stand for the structures. Several values for one entry are separate records, joined by “and”; a condition that tells them apart may be missing. Equal values may be shown once. Results filed as inconclusive are left out. The source holds several records for some structures; these can differ, active in one and inactive in another. Activity calls are given as the source filed them. Unless noted, the call rests on the fitted dose curve; in most records, active means well fitted curve in the direction sought with a large enough effect in the repeat runs; inconclusive means weak or mixed curves; inactive means no such curve, though single readings can be large; an effect the other way counts as inactive or inconclusive.
On the % scale 0 is the no-effect control and ±100 the full control effect.

Consider `NC(=O)c1cccnc1`, for which the Potency result in assay [1], in [3], in assay [4], in assay [5] and in [6] was “inactive” each time. In assay [2], the call was inactive.
Regarding `CCOc1ccc(NC(C)=O)cc1`, the Potency result in [1], in assay [7], in assay [8], in assay [5] and in assay [6] was “inactive” each time. Also, the compound was called inactive in assay [2]. In addition, the activity change, positive = activation in assay [9] (at 42.5 µM (top of the series)) is 9.79% (inactive); in [9] (at 92.4 µM (top of the series)) it was 9.07% (inactive) and -21.8% (inactive). The Potency result in assay [4] was “inactive and 24.5 µM (active)”.
As to `O=C1NS(=O)(=O)c2ccccc21`, the Potency entry in assay [1], in assay [3], in assay [4], in [10], in [5] and in assay [6] was “inactive” throughout. In addition, in assay [2], the call was inactive.
With `CC12CCC(CC1)C(C)(C)O2`, the Potency result in assay [1], in [7], in assay [3], in assay [4], in assay [10] and in assay [5] was “inactive” each time. Moreover, the Potency result in assay [6] is “inactive”. For the same compound, in assay [2], the compound was called inactive.
Turning to `CCCCCCCCCCCCCCCC[N+](C)(C)Cc1ccccc1`, the Potency entry in assay [1] was “inactive”. Moreover, the Potency is 117 µM (active) and 45.8 µM (active) and 49.2 µM (active) in assay [7]; 11.2 µM (active) and 11.1 µM (active) and 11.9 µM (active) in assay [8]; 7.14 µM (active) and 11.2 µM (active) and 3.38 µM (active) in assay [4]; 14.2 µM (active) and 12.5 µM (active) and 8.49 µM (active) in assay [5]; 50.5 µM (active) and 39.6 µM (active) and 23.9 µM (active) in assay [6]. In addition, the activity change, positive = activation is -56.4% (inactive) in assay [9] (at 42.5 µM (top of the series)); -78.7% (inactive) and -80.7% (inactive) in assay [9] (at 92.4 µM (top of the series)).
As for `O=C1c2c(O)cccc2Cc2cccc(O)c21`, the Potency entry in assay [1], in assay [7], in [4], in assay [10], in assay [5] and in assay [6] was “inactive” throughout.
In the case of `CNNCc1ccc(C(=O)NC(C)C)cc1`, the Potency result in assay [1], in assay [3], in [4], in [5] and in assay [6] was “inactive” throughout. In addition, the compound was classed as inactive in [2].
`CC(=O)Nc1c(I)c(NC(C)=O)c(I)c(C(=O)O)c1I`: the Potency result in [1], in assay [4], in assay [5] and in assay [6] was “inactive” each time.
`Cc1cccc(C)c1`: the Potency result in [1], in assay [7], in assay [8], in [4], in assay [10] and in assay [5] was “inactive” throughout. For the same compound, the Potency result in assay [6] was “inactive”. The compound was called inactive in assay [2]. Also, the activity change, positive = activation in assay [9] (at 92.4 µM (top of the series)) was -11.8% (inactive) and 5.13% (inactive).
With `COc1ccc2c(c1)c(CC(=O)O)c(C)n2C(=O)c1ccc(Cl)cc1`, the Potency result in assay [1], in [7], in assay [3], in assay [4], in assay [5] and in [6] was “inactive” each time. For the same compound, the compound was called inactive in assay [2]. Moreover, the Potency in assay [8] is 30.8 µM (active) and inactive. Moreover, the activity change, positive = activation in assay [9] (at 42.5 µM (top of the series)) is -11.8% (inactive); in assay [9] (at 92.4 µM (top of the series)), -34.2% (inactive) and -25.5% (inactive).
As for `CN(N=O)C(=O)N[C@@H]1[C@@H](O)[C@H](O)[C@@H](CO)O[C@@H]1O`, the Potency result in assay [1], in assay [7], in assay [3], in assay [4], in assay [5] and in [6] was “inactive” throughout. Also, the compound was classed as inactive in assay [2].
Consider `CCCCCCCCCCCC[N+](C)(C)Cc1ccccc1`, for which the Potency result in assay [1] and in assay [10] was “inactive” throughout. The Potency in [7] is 98.8 µM (active) and 110 µM (active) and 49.2 µM (active); in assay [3] it was 12.1 µM (active) and 21.2 µM (active) and 8.49 µM (active); in [4] it was 3.4 µM (active) and 2.99 µM (active) and 2.13 µM (active); in assay [5] it was 8.54 µM (active) and 16.8 µM (active) and 6.74 µM (active); in [6] it was 42.8 µM (active) and 47.4 µM (active) and 23.9 µM (active).
Turning to `C=CCc1ccc(O)c(OC)c1`, the Potency result in assay [1], in assay [7], in assay [4], in assay [5] and in assay [6] was “inactive” each time. Further, the compound was called inactive in [2].
As for `CCCCCCc1ccc(O)cc1O`, the Potency entry in assay [1], in assay [8], in [10] and in assay [5] was “inactive” in each case. Moreover, the result in assay [2] was inactive. For the same compound, the activity change, positive = activation in assay [9] (at 42.5 µM (top of the series)) is 2.16% (inactive); in assay [9] (at 92.4 µM (top of the series)), -16.7% (inactive) and -6.89% (inactive). Also, the Potency was 21.9 µM (active) and 9.77 µM (active) in assay [4]; 49.1 µM (active) and 49 µM (active) and inactive in assay [6].
For `O=C1O[C@H]([C@@H](O)CO)C(O)=C1O`, the Potency entry in [1], in assay [7], in assay [4], in [10], in assay [5] and in assay [6] was “inactive” each time. In addition, the call in assay [2] was inactive.
On to `CC/C(=C(\c1ccccc1)c1ccc(OCCN(C)C)cc1)c1ccccc1`, for which the Potency is 50.5 µM (active) in assay [1]; 38.9 µM (active) [middle of 4 runs] in [3]; 22.1 µM (active) [middle of 5 runs] in assay [4]; 24.5 µM (active) [middle of 4 runs] in assay [5]; 24.7 µM (active) [middle of 5 runs] in assay [6].
Regarding `Cc1cc(C)nc(NS(=O)(=O)c2ccc(N)cc2)n1`, the Potency entry in assay [1], in assay [7], in [3], in assay [4], in [10] and in [5] was “inactive” each time. Further, the Potency entry in assay [6] was “inactive”. In addition, in assay [2], the compound was classed as inactive.
`O=c1[nH]cc(F)c(=O)[nH]1`: the Potency result in assay [1], in [7], in assay [3], in assay [4] and in assay [5] was “inactive” throughout. For the same compound, the Potency in assay [6] is 50.8 µM (active) and inactive.
`Cc1ncc([N+](=O)[O-])n1C`: the compound was called inactive in assay [2]. For the same compound, the Potency entry in assay [7], in assay [8], in [3], in [4], in assay [10] and in [5] was “inactive” throughout. In assay [6], the Potency entry was “inactive”. In addition, the activity change, positive = activation in assay [9] (at 42.5 µM (top of the series)) is 5.13% (inactive); in assay [9] (at 92.4 µM (top of the series)), 5.9% (inactive) and -0.499% (inactive).

(Values after PubChem BioAssay (Tox21).)
